Cycloheximide cs = affects cycloheximide protein synthesis inhibition readout, counter-screen; cell reporter, cycloheximide protein synthesis inhibition counterscreen; max response, %; 300,000 compounds, 12% hits; in the data active = max response mostly above about 13%, no sharp cut-off; inactive = mostly below about 14%; note: read at 38.3 µM for the half of the compounds with a filed dose; 0% is about no effect
Shiga inhibitor = Shiga toxin inhibition; AID 2315; inhibition, % at 38.7 µM; 290,000 compounds, 9.2% hits; Vero cells, Shiga toxin protein synthesis inhibition reporter; in the data active = inhibition mostly above about 28%, no sharp cut-off; inactive = mostly below about 43%; note: 0% is about no effect
AMA1 RON2 block = inhibitors of Plasmodium falciparum AMA1-RON2 interaction; AlphaScreen AMA1-biotinylated RON2 peptide binding; Potency, µM (series often up to 58.2 µM), without a hit: at the highest dose activity change, negative = inhibition, most hits filed as inhibitors; 360,000 compounds, 0.2% hits; AID 720542; active = well fitted inhibition curve with a large enough effect; inconclusive = small, poorly fitted or top-dose-only effect; inactive = no such curve, though single readings can be large or run the other way;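 note: potency is the fitted concentration of half-maximal effect; 0% = vehicle wells and -100% = peptide control; nearly all actives have a fitted effect of over 45% in size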
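AMA1 (3D7) with his tag at 25 nM final met compounds first, then biotinylated RON2 peptide at 25 nM; detection used donor plus acceptor beads, 10 µg/mL apiece, read by AlphaScreen after 30 min at room temperature.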
MARV entry inh = blocks Marburg virus binding to or entry into cells | AID 540276 | Marburg virus pseudotyped entry inhibition, cell reporter | 300,000 compounds, 1.8% hits | Potency, µM (doses to about 37.8 µM), inactives show top-dose activity change, negative = inhibition, hits mostly inhibitors; calls by dose curve; tested in HEK293 cells; note: potency is the fitted concentration of half-maximal effect; % is set by controls: 0 for no effect and ±100 for the full control effect
Lassa entry inh = inhibitors of Lassa virus binding or cell entry; Lassa virus pseudotype entry inhibition, cell reporter; 300,000 compounds, 1.2% hits; Potency, µM (top dose mostly 37.9 µM), without a hit: top-dose activity change, negative = inhibition, hits mostly inhibitors; AID 540256; calls by dose curve; tested in HEK293 cells; note: potency is the fitted concentration of half-maximal effect; % is set by controls: 0 for no effect and ±100 for the full control effect; nearly all actives have a fitted effect of over 50% in size
Starred values were filed as active, the others as inactive; ? = inconclusive; / = no result shown; [ ] = another dose, or the depositor's remark. Shown is part of a subset that was picked to be rich in hits.

SMILES	Cycloheximide cs	Shiga inhibitor	AMA1 RON2 block	MARV entry inh	Lassa entry inh
CN(C)S(=O)(=O)c1ccc(Cl)c(C(=O)Nc2nc3ccccc3[nH]2)c1	11.8	19.8	98.1%	-26.0%[46.1 µM]	?
Cc1cc(Br)ccc1NC(=O)CNC(=O)CSc1nccn1C	/	/	1.4%	?	-3.3%
COc1ccc(NC(=O)C2Cc3c(-c4cccc(F)c4)ccnc3O2)cn1 (stereo not given)	/	/	-13.7%	/	/
COC(=O)CNC(c1ccccc1)c1cc(Cl)ccc1NC(=O)c1cccc(Cl)c1 (stereo not given)	-2.3	-3.1	-8.5%	10µM*	9.3%
CC(=O)c1cccc(NC(=S)N2CCN(S(=O)(=O)c3ccc(F)cc3)CC2)c1	19.2*	-0.3	5.6%	-23.2%[46.1 µM]	-7.6%
O=C(NC1C(=O)NNC1c1ccccc1)c1ccc(F)cc1 (stereo not given)	28.6*	88.0*	11.4%	3.4%	-3.3%
CC1=CCC(COC(=O)Nc2ccccc2)CC1 (stereo not given)	51.3*	82.0*	27.2%	0.3%[46.1 µM]	?
CCOC(=O)c1ccc(NC(=O)CC2C(=O)N(c3cccc(OC)c3)C(=O)N2Cc2ccc(OC)cc2)cc1 (stereo not given)	/	/	/	?	-23.8%[46.1 µM]
COc1ccc(-c2nc3c(n2O)CCc2c-3no[n+]2[O-])cc1	13.3*	23.3	1.6%	/	/
CCN(CC)C(=O)C1=C(C)N(CCCN2CCCC2=O)C(=O)C(CC(=O)NCCCN(C)C)C1 (stereo not given)	/	/	-5.5%	/	/
COc1ccc(-c2cn3c(C)c(C(=O)NC(C)(C)C)sc3n2)cc1	30.2*	40.5*	-10.7%	/	/
CN(C)c1ccc(N=Cc2ccco2)cc1	55.1*	99.1*	-25.2%	-21.0%	-2.8%
Cc1ccc(C(=O)OCC(=O)Nc2ccc3c(c2)OCO3)cc1S(=O)(=O)N1CCOCC1	-1.1	-10.6	-13.7%	-27.5%[46.1 µM]	?
CC(C)(C)c1csc(Sc2ccc([N+](=O)[O-])cn2)n1	22.6*	50.2*	-18.7%	?	?
CN(C(=O)c1cccc(NC(=O)Cc2ccc(NC(=O)C3CCN(C(=O)c4ccccc4)CC3)cc2)c1)C1CCCCC1	/	/	0.0%	/	/
CN(c1ccccc1)S(=O)(=O)c1cccc(NC(=O)c2cc3ccccc3oc2=O)c1	60.8*	66.1*	-8.7%	?	21.5%
CCOC(=O)N1CCC(=NNc2nc3ccccc3s2)CC1	71.4*	76.6*	61.1%	0.4%	/
Cc1ccc(C(=O)CSc2ncnc3ccccc23)o1	25.6*	109.6*	-10.6%	?	?
CC(C)c1nnc(NC(=O)CSc2nc3ccccc3[nH]2)s1	8.3	9.0	52.8%	13.8%[46.1 µM]	?
CCOc1ccc(CCNC(=O)c2c(C)oc3ncn(CC(C)C)c(=O)c23)cc1	/	/	/	/	8.8%[46.1 µM]
COc1ccccc1[C@@]1(CC(=O)N2CCOCC2)CCO[C@@H](C(C)C)C1	/	/	/	-1.5%	/
Cn1c(C(=O)N2COCC2(C)C)cc2c(=O)n3ccccc3nc21	35.0*	74.8*	8.1%	9.8%	13.0%
Oc1ccc(/C=N/NC(=S)NC2CC3CCC2C3)cc1 (stereo not given)	16.5*	37.2	51.2%	?	11.2µM*
O=C(c1cc(COc2c(F)cccc2F)on1)N1CC[C@@H]2CCCC[C@H]2C1	/	/	8.7%	/	/
COc1ccccc1CNC(=O)COC(=O)c1ccc(C)c(S(=O)(=O)N2CCCCC2)c1	-1.8	11.5	-2.6%	16.3%[46.1 µM]	-17.9%[46.1 µM]
SMILES	Cycloheximide cs	Shiga inhibitor	AMA1 RON2 block	MARV entry inh	Lassa entry inh
CCN1CCN(CCCNC(=O)c2cc3c(s2)-c2ccccc2OC3)CC1	2.5	3.9	17.7%	?	/
CN(Cc1ccsc1)C(=O)CCc1nnc(Cc2c[nH]c3ccccc23)o1	-3.3	-7.2	-11.8%	?	-4.8%
COc1ccc(C(=O)Nc2ccc3ccccc3c2)cc1OC	43.0*	67.9*	-2.6%	1.9%	?
COCC1CCCN(C(=O)c2ccc3oc(CCCc4ccccc4)nc3c2)C1 (stereo not given)	1.6	12.5	-9.9%	6.6%[46.1 µM]	-0.6%[46.1 µM]
Cc1cc(NCCCN2CCOCC2)n2ncc(-c3ccccc3)c2n1	55.8*	77.8*	2.5%	?	1.4%
Cc1ccc2nc(-c3ccc(NC(=O)C(F)(F)F)cc3)sc2c1	/	/	/	?	29.8%[46.1 µM]
Cc1ccc(CCNC(=O)C2CC(c3ccccc3[N+](=O)[O-])=NO2)cc1 (stereo not given)	9.2	14.2	4.5%	/	/
O=C1CC(c2cc(-c3ccccc3)no2)C1	38.9*	41.9*	-7.0%	/	/
Cc1ccc(NC(=O)CSc2nc3c(c(=O)[nH]2)CCC3)cc1Cl	/	/	/	?	-28.6%[46.1 µM]
O=C(CCSCc1ccc(Cl)cc1)NCc1ccco1	5.0	2.4	-5.1%	-1.1%[46.1 µM]	0.8%
Cc1ccc(C(=O)Nc2ccc(C(=O)N3CCCCC3)cc2)o1	26.4*	52.1*	5.2%	/	/
O=C(NCc1ccco1)c1ccc(-c2ccccc2Cl)o1	43.2*	49.0	-10.8%	-10.7%[46.1 µM]	?
Cc1ccc(N2C(=O)CSC23C(=O)N(CC(=O)NC2CCCCC2)c2ccccc23)cc1C (stereo not given)	/	/	/	/	-24.4%[46.1 µM]
CCc1ccc2c(CN(C)Cc3ccccc3OC)cc(=O)oc2c1	19.1*	55.6	-22.3%	?	?
CN(C)c1ccc(C2=NOC(CN3C(=O)c4ccccc4S3(=O)=O)C2)cc1 (stereo not given)	55.5*	70.6*	9.8%	-8.2%[46.1 µM]	-24.3%
Cn1c(SCC(=O)N=Nc2c(O)[nH]c3ccccc23)nc2ccccc21	-2.6	10.0	/	0.1%	/
O=C(c1cccs1)N(Cc1cccnc1)c1nc2ccc(F)cc2s1	/	/	/	/	-26.9%[46.1 µM]
CC(C)n1cnc2c(Nc3cccc(F)c3)nc(NCCO)nc21	18.5*	24.9	14.4%	/	/
COc1ccc(C(=O)NCCC2=CCCCC2)cc1	30.9*	50.6	9.7%	7.31µM*	?
CCCCCCC(=O)OC1CC(C)(C)NC(C)(C)C1	-4.9	-9.8	/	?	?
CSc1ccc(/C=N/Nc2nc(C)cc(=O)[nH]2)cc1	11.3	28.7	28.2%	-4.1%[46.1 µM]	0.4%
Cc1nnc(NC(=O)CSc2nnc(CC(=O)Nc3ccccc3F)n2C)s1	-3.5	-6.5	5.0%	-7.2%[46.1 µM]	1.4%[46.1 µM]
COc1ccc(N2C(=O)CC(NNC(=O)c3ccc(Br)s3)C2=O)cc1 (stereo not given)	1.4	7.8	62.6%	-7.2%[46.1 µM]	14.4%
Cc1cc(C(=O)NCCC2=CCCCC2)ccc1[N+](=O)[O-]	49.3*	96.0*	9.5%	-0.4%[46.1 µM]	?
CCOc1ccc2nc(N[C@@](NC(C)=O)(C(=O)OC)C(F)(F)F)sc2c1	/	/	/	-6.4%	/
O=C(COc1ccc(Cl)cc1)Nc1ccc(NC(=O)c2ccco2)cc1	-2.6	-6.1	-3.2%	12.7%[46.1 µM]	/
Cc1ccc([N+](=O)[O-])cc1N/C=C1\CCc2ccccc2C1=O	12.7*	52.4*	1.7%	8.6%	25.9%
Oc1ccccc1C(Nc1nccs1)c1ccc2cccnc2c1O (stereo not given)	0.0	4.5	-20.6%	11.6µM*	7.3µM*
O=C(Nc1cccc(C(F)(F)F)c1)Nc1ccc(N2CCCC2)c(S(=O)(=O)Nc2ccccc2Cl)c1	0.9	8.9	-20.3%	2.51µM*	3.98µM*

Bioassay records as filed in PubChem.
